Only some compounds are listed: those with a hit (about 3.5% of all), similar ones and a draw of the others.
TEAD-YAP inh: TEAD-YAP interaction inhibition, primary screen, TEAD-YAP interaction inhibitor project, luminescence, HEK-TIYL cells; TEAD-Gal4/YAP UAS-luciferase luminescence; inhibition, % at 9.12 µM; actives 1.4% (n = 640,000); AID 1259422, 2018; in the data active = inhibition above about 32%;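 also: 0% = median of test compound wells and 100% = reference inhibitor wells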
MITF inh: MITF inhibitors, primary screen, biochemical, AlphaScreen, human. AID 1259374, 2018. Microphthalmia-associated transcription factor (Homo sapiens), O75030. actives 0.91% (n = 650,000). AlphaScreen MITF homodimerization, bead proximity signal. inhibition, % at 2.6 µM; in the data active = inhibition above about 50%;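 also: 0% = vehicle wells with protein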
Target sequence (O75030 whole entry, looked up): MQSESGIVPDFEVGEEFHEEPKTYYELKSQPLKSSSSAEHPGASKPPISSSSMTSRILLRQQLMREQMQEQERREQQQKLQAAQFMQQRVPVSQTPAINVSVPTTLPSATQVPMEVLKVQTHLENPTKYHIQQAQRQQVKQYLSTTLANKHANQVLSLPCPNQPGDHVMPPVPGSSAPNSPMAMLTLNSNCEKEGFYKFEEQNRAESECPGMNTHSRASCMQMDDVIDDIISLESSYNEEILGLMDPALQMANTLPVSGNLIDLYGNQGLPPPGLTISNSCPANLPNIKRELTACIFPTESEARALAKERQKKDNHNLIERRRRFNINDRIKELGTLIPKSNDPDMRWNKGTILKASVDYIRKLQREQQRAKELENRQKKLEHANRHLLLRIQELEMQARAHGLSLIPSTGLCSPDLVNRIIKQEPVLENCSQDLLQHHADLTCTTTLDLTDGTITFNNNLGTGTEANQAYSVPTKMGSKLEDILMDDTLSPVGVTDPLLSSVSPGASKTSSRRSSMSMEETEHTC
GPR151 activ: activators of human GPR151, primary screen, cell-based, PathHunter beta-arrestin, luminescence. G-protein coupled receptor 151 (Homo sapiens), Q8TDV0. PathHunter beta-arrestin GPR151 cells. activation, % at 11.2 µM. actives 1% (n = 650,000); in the data active = activation above about 4.9%;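 also: 0% = median of compound wells and 100% = cells with positive control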
FBW7 act: FBW7 E3 ligase activators, primary screen, biochemical, AlphaScreen, human | AlphaScreen FBW7–phospho-cyclin E peptide binding, activator screen | F-box/WD repeat-containing protein 7 (Homo sapiens), Q969H0 | AID 1259310, 2017 | normalized activity (activation), % at 26.1 µM | actives 0.13% (n = 650,000); in the data active = normalized activity above about 1.9%;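 also: purified mutant Fbw7 with reduced substrate affinity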
An asterisk follows results filed as active; ! = not confirmed by another sample.

SMILES | TEAD-YAP inh | MITF inh | GPR151 activ | FBW7 act
C=CCOC(=O)C1=C(C)NC2=C(C(=O)CCC2)C1c1cc(OC)c(OC)cc1[N+](=O)[O-] (stereo not given) | 32* | 10 | 2 | -1
CSc1nc2c(c(=O)[nH]c(=O)n2C)n1CCSc1nc2ccccc2s1 | 37* | 5 | 0 | 1
O=C(/C=C/c1ccc(Cl)cc1Cl)Nc1ccccc1F | 47* | 4 | -1 | 0
CCOC(=O)/C(C#N)=C/c1c(Oc2cc(C)cc(C)c2)nc2c(C)cccn2c1=O | 3 | 13 | -1 | 0
O=C(Cn1nc2ccccc2n1)N1CCOc2ccc(C(O)c3ccccn3)cc2C1 (stereo not given) | -5 | 16 | 1 | 0
CC(C)(C)c1ccc(NC(=O)c2cnc3ccccn23)cc1 | 55* | 21 | -1 | 1
N#CC1=C(N)Oc2cc3ccccc3cc2C1c1ccc(F)cc1 (stereo not given) | 47* | -7 | 3 | 0
OCC1CCCCN1Cc1cccc(Cl)c1Cl (stereo not given) | 3 | 6 | -1 | 1
COc1cccc(C2=CC(c3ccccc3F)n3c(nc4ccccc43)N2)c1 (stereo not given) | -57 | 11 | 3 | 0
Cn1ncc(-c2ccnc(Nc3ccc(N4CCOCC4)cc3)c2)c1Nc1ccccc1 | 20 | -4 | 2 | -1
NCc1ccc(C(=O)NC(c2ccc(Cl)cc2)c2nc3ccc(-c4cn[nH]c4)cc3c(=O)[nH]2)cc1 (stereo not given) | 3 | 21 | -2 | 0
Fc1ccc(-n2ncc3c(Oc4ccc(Cl)cc4)ncnc32)cc1 | 42* | 8 | 0 | 0
CC[C@H](C)[C@@H]1NC(=O)[C@H]2CN(C(=O)Oc3ccc(F)cc3)CCN2C1=O | 3 | -7 | 1 | 0
CC1=C(C#N)C(c2cccnc2)C2=C(N1)c1ccccc1C2=O (stereo not given) | 56* | -7 | 0 | 0
COc1cc(Nc2nc(-c3ccc(N4CCOCC4)nc3)ncc2C)cc(OC)c1OC | 30 | 5 | -1 | 0
O=C(NC(=S)Nc1cc(Br)ccc1O)c1ccco1 | -2 | -7 | -1 | 0
COc1ccc(CN2CCN(C(=O)c3cccnc3)CC2)c(OC)c1 | -4 | 44 | 1 | 0
COc1ccc(-c2noc(CC(=O)Nc3cccc([N+](=O)[O-])c3C)n2)cc1 | -3 | -13 | 0 | 0
Cc1ccc2oc(-c3ccc(N)cc3O)nc2c1 | 41* | -8 | -1 | 0
COc1cccc(C=O)c1OC(=O)c1cccc(Cl)c1 | -18 | 13 | -1 | 12*
c1ccc2[nH]c(CNc3nc(N4CCN(Cc5ccc6c(c5)OCO6)CC4)nc4c3ncn4C3CCCCC3)nc2c1 | 41* | -1 | 3 | 0
CCCCN(CCCNC(=O)c1c(C)cc(=O)oc1C)c1ccccc1 | -23 | 15 | 2 | 0
COC(=O)c1ccc(C)c(NS(=O)(=O)c2ccc(SC)cc2)c1 | 47* | 15 | 0 | 1
Cc1cccc(NC(=O)c2cccc(OCc3ccccc3)c2)n1 | 6 | 10 | -6 | 0
CN(C)c1ccc(-c2ccc(OC3CCN(CCc4ccccn4)CC3)cc2)cn1 | 53* | 10 | 1 | 0
SMILES | TEAD-YAP inh | MITF inh | GPR151 activ | FBW7 act
COc1ccc(-c2cnc3ccc(NCc4ccccn4)nn23)cc1 | 45* | -8 | -1 | 1
CC(C)OCCCNC(=O)c1ccc(CN2CCc3ccccc3C2)cc1 | 11 | 15 | 0 | 2.0*
c1ccc(CCNc2ccc3ncc(-c4ccc(N5CCOCC5)cc4)n3n2)nc1 | 47* | 19 | -1 | 0
COc1cccc(C2=CC(c3cc(Br)ccc3F)n3ncnc3N2)c1 (stereo not given) | 47* | 1 | 0 | 0
CC(=O)N(C1=C(N(C)C)C(=O)c2ccccc2C1=O)c1ccc(Cl)c(Cl)c1 | 82* | 15 | -4 | -1
CN1CCC(NC2CCN(c3ccc(C(=O)N4CCc5ccccc5C4)cc3)CC2)CC1 | -6 | -7 | -1 | 0
Cc1ccccc1NC(=O)c1ccc(S(=O)(=O)NC2CCCCC2)c(C)c1 | 3 | 18 | -1 | 0
Cc1ccc(C)c(N2CCN(C(=O)c3ccc(S(=O)(=O)c4ccc(F)cc4)c([N+](=O)[O-])c3)CC2)c1 | 44* | 15 | 0 | 0
O=C(CCc1ccccc1)NC(=S)Nc1ccc(S(=O)(=O)N2CCOCC2)cc1 | 3 | 8 | 0 | 0
O=C1NC(=S)N/C1=C/c1ccc2c(c1)OCO2 | 36* | 15 | 1 | 0
COc1cc(COc2cccc3ccc(N4CCN(C(=O)c5ccco5)CC4)nc23)cc(OC)c1 | 35* | -1 | 0 | 0
Cc1csc2n1c(C(=O)c1ccccc1)c(C)[n+]2-c1ccccc1 | 13 | 3 | 0 | 0
COc1cc(C)c(CN2CCc3nnc(C(NS(C)(=O)=O)C(C)C)n3CC2)cc1C (stereo not given) | 2 | -3 | 1 | 0
O=C(CCc1ccccc1)Nc1ccc(Cc2ccncc2)cc1 | 40* | 0 | 2 | 0
c1ccc(-c2ccc(-c3nc4ccccc4s3)cc2)cc1 | 92* | -11 | 0 | 0
COC(=O)c1ccc(C=Nc2ccc3c(c2)OCCO3)cc1 | 62* | -8 | -1 | 0
COc1c(NC(=O)Nc2ccccc2C)cc([N+](=O)[O-])c(OC)c1C | 45* | 6 | 1 | 0
COC(=O)c1cc(N2C(=O)C3C4C=CC(C4)C3C2=O)ccc1Cl (stereo not given) | 5 | 7 | -1 | 0
NS(=O)(=O)c1ccc(CCNC(=O)c2ccccc2Cl)cc1 | 2 | -6 | 1 | 0
CCCc1ccc(-c2ccc(OC(=O)c3ccccc3Cl)cc2)nc1 | 70* | -2 | -2 | 0
CC[n+]1c(/C=C2\Sc3cc(C)ccc3N2CCO)ccc2ccccc21 | 64* | 25 | 1 | 0
Cc1ccc(C(=O)O/N=C(\N)c2ccccc2)c(Cl)c1 | 74* | 4 | 5 | 0
Cc1cccnc1C(c1ccc(F)cc1)N(C)C(=O)C1CCN(C(=O)OC(C)C)CC1 (stereo not given) | -4 | -11 | 0 | 0
CC1=C(C(=O)OC2CCCCC2)C(c2cccnc2)C2=C(CC(c3ccc(Cl)cc3)CC2=O)N1 (stereo not given) | 38* | -4 | 0 | 0
CN1C(=O)/C(=C\C=C\c2ccco2)SC1=S | -1 | 82* | 1 | -1
N#CC(C#N)C(C#N)(C#N)C1CCCCC1=O (stereo not given) | 12 | 21 | 1 | -1
COc1cc(C)ccc1OCCCOc1ccccc1C(=O)O | 37* | -11 | -1 | 1
N#Cc1ccc(NC(=O)CN2C(=O)CSC2=O)cc1 | -5 | 5 | 2 | 0
COc1cc(Nc2nc(C)cc(Nc3ccccc3)n2)cc(OC)c1OC | 46* | 5 | 3 | 0
